Source: the supplement of paper PMC4466140

target: AgAbp1; test: SPOT peptide array binding signal intensity (averaged, normalized) (arbitrary units (background-subtracted, floor 0; scale differs between SH3 domains)); higher = stronger binding of the SH3 domain to the peptide
Summary of the method: (§1)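 Binding signal refers to normalized, background-subtracted spot intensity averaged over replicates, expressed in arbitrary units that differ between domains. GST-fused SH3 domains from four yeast species were incubated at 10 μg/ml overnight at 4°C on cellulose membranes of synthetic 15-mer peptides with cysteines replaced by serines. Bound protein was detected with anti-GST antibody, an HRP anti-mouse secondary and luminol, and quantified with Genespotter.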

Row | Binder | SPOT peptide array binding signal intensity
1 | PPIPIVPSSPAPPLP | ≤ 0

target: AgBbc1; test: as above
Summary of the method: as §1

Row | Binder | SPOT peptide array binding signal intensity
2 | PPIPIVPSSPAPPLP | ≤ 0

target: AgBem1-D1; test: as above
Summary of the method: as §1

Row | Binder | SPOT peptide array binding signal intensity
3 | PPIPIVPSSPAPPLP | ≤ 0

target: AgBzz1-D1; test: as above
Summary of the method: as §1

Row | Binder | SPOT peptide array binding signal intensity
4 | PPIPIVPSSPAPPLP | 28

target: AgBzz1-D2; test: as above
Summary of the method: as §1

Row | Binder | SPOT peptide array binding signal intensity
5 | PPIPIVPSSPAPPLP | ≤ 0

target: AgCyk3; test: as above
Summary of the method: as §1

Row | Binder | SPOT peptide array binding signal intensity
6 | PPIPIVPSSPAPPLP | ≤ 0

target: AgFus1; test: as above
Summary of the method: as §1

Row | Binder | SPOT peptide array binding signal intensity
7 | PPIPIVPSSPAPPLP | ≤ 0

target: AgHof1; test: as above
Summary of the method: as §1

Row | Binder | SPOT peptide array binding signal intensity
8 | PPIPIVPSSPAPPLP | ≤ 0

target: AgHse1; test: as above
Summary of the method: as §1

Row | Binder | SPOT peptide array binding signal intensity
9 | PPIPIVPSSPAPPLP | ≤ 0

target: AgLsb1; test: as above
Summary of the method: as §1

Row | Binder | SPOT peptide array binding signal intensity
10 | PPIPIVPSSPAPPLP | ≤ 0

target: AgLsb4; test: as above
Summary of the method: as §1

Row | Binder | SPOT peptide array binding signal intensity
11 | PPIPIVPSSPAPPLP | ≤ 0

target: AgMyo5; test: as above
Summary of the method: as §1

Row | Binder | SPOT peptide array binding signal intensity
12 | PPIPIVPSSPAPPLP | 2150

target: AgNbp2; test: as above
Summary of the method: as §1

Row | Binder | SPOT peptide array binding signal intensity
13 | PPIPIVPSSPAPPLP | ≤ 0

target: AgRvs167; test: as above
Summary of the method: as §1

Row | Binder | SPOT peptide array binding signal intensity
14 | PPIPIVPSSPAPPLP | ≤ 0

target: AgSho1; test: as above
Summary of the method: as §1

Row | Binder | SPOT peptide array binding signal intensity
15 | PPIPIVPSSPAPPLP | ≤ 0

target: AgSla1-D1-D2; test: as above
Summary of the method: as §1

Row | Binder | SPOT peptide array binding signal intensity
16 | PPIPIVPSSPAPPLP | ≤ 0

target: AgSla1-D3; test: as above
Summary of the method: as §1

Row | Binder | SPOT peptide array binding signal intensity
17 | PPIPIVPSSPAPPLP | ≤ 0

target: CaAbp1-D1; test: as above
Summary of the method: as §1

Row | Binder | SPOT peptide array binding signal intensity
18 | PPIPIVPSSPAPPLP | ≤ 0

target: CaAbp1-D2; test: as above
Summary of the method: as §1

Row | Binder | SPOT peptide array binding signal intensity
19 | PPIPIVPSSPAPPLP | ≤ 0

target: CaBbc1; test: as above
Summary of the method: as §1

Row | Binder | SPOT peptide array binding signal intensity
20 | PPIPIVPSSPAPPLP | 0.5

target: CaBem1-D1; test: as above
Summary of the method: as §1

Row | Binder | SPOT peptide array binding signal intensity
21 | PPIPIVPSSPAPPLP | ≤ 0

target: CaBzz1-D1; test: as above
Summary of the method: as §1

Row | Binder | SPOT peptide array binding signal intensity
22 | PPIPIVPSSPAPPLP | ≤ 0

target: CaBzz1-D2; test: as above
Summary of the method: as §1

Row | Binder | SPOT peptide array binding signal intensity
23 | PPIPIVPSSPAPPLP | ≤ 0

target: CaCyk3; test: as above
Summary of the method: as §1

Row | Binder | SPOT peptide array binding signal intensity
24 | PPIPIVPSSPAPPLP | ≤ 0

target: CaFus1; test: as above
Summary of the method: as §1

Row | Binder | SPOT peptide array binding signal intensity
25 | PPIPIVPSSPAPPLP | ≤ 0

target: CaHof1; test: as above
Summary of the method: as §1

Row | Binder | SPOT peptide array binding signal intensity
26 | PPIPIVPSSPAPPLP | ≤ 0

target: CaHse1; test: as above
Summary of the method: as §1

Row | Binder | SPOT peptide array binding signal intensity
27 | PPIPIVPSSPAPPLP | ≤ 0

target: CaLsb1; test: as above
Summary of the method: as §1

Row | Binder | SPOT peptide array binding signal intensity
28 | PPIPIVPSSPAPPLP | ≤ 0

target: CaLsb4; test: as above
Summary of the method: as §1

Row | Binder | SPOT peptide array binding signal intensity
29 | PPIPIVPSSPAPPLP | ≤ 0

target: CaMyo5; test: as above
Summary of the method: as §1

Row | Binder | SPOT peptide array binding signal intensity
30 | PPIPIVPSSPAPPLP | 833

target: CaNbp2; test: as above
Summary of the method: as §1

Row | Binder | SPOT peptide array binding signal intensity
31 | PPIPIVPSSPAPPLP | 47.5

target: CaRvs167; test: as above
Summary of the method: as §1

Row | Binder | SPOT peptide array binding signal intensity
32 | PPIPIVPSSPAPPLP | ≤ 0

target: CaRvs167-3; test: as above
Summary of the method: as §1

Row | Binder | SPOT peptide array binding signal intensity
33 | PPIPIVPSSPAPPLP | ≤ 0

target: CaSho1; test: as above
Summary of the method: as §1

Row | Binder | SPOT peptide array binding signal intensity
34 | PPIPIVPSSPAPPLP | ≤ 0

target: CaSla1-D1-D2; test: as above
Summary of the method: as §1

Row | Binder | SPOT peptide array binding signal intensity
35 | PPIPIVPSSPAPPLP | ≤ 0

target: CaSla1-D3; test: as above
Summary of the method: as §1

Row | Binder | SPOT peptide array binding signal intensity
36 | PPIPIVPSSPAPPLP | ≤ 0

target: ScAbp1; test: as above
Summary of the method: as §1

Row | Binder | SPOT peptide array binding signal intensity
37 | PPIPIVPSSPAPPLP | ≤ 0

target: ScBbc1; test: as above
Summary of the method: as §1

Row | Binder | SPOT peptide array binding signal intensity
38 | PPIPIVPSSPAPPLP | ≤ 0

target: ScBem1-D1; test: as above
Summary of the method: as §1

Row | Binder | SPOT peptide array binding signal intensity
39 | PPIPIVPSSPAPPLP | ≤ 0

target: ScBzz1-D1; test: as above
Summary of the method: as §1

Row | Binder | SPOT peptide array binding signal intensity
40 | PPIPIVPSSPAPPLP | ≤ 0

target: ScBzz1-D2; test: as above
Summary of the method: as §1

Row | Binder | SPOT peptide array binding signal intensity
41 | PPIPIVPSSPAPPLP | ≤ 0

target: ScCyk3; test: as above
Summary of the method: as §1

Row | Binder | SPOT peptide array binding signal intensity
42 | PPIPIVPSSPAPPLP | ≤ 0

target: ScFus1; test: as above
Summary of the method: as §1

Row | Binder | SPOT peptide array binding signal intensity
43 | PPIPIVPSSPAPPLP | ≤ 0

target: ScHof1; test: as above
Summary of the method: as §1

Row | Binder | SPOT peptide array binding signal intensity
44 | PPIPIVPSSPAPPLP | 1.5

target: ScHse1; test: as above
Summary of the method: as §1

Row | Binder | SPOT peptide array binding signal intensity
45 | PPIPIVPSSPAPPLP | ≤ 0

target: ScLsb1; test: as above
Summary of the method: as §1

Row | Binder | SPOT peptide array binding signal intensity
46 | PPIPIVPSSPAPPLP | ≤ 0

target: ScLsb2; test: as above
Summary of the method: as §1

Row | Binder | SPOT peptide array binding signal intensity
47 | PPIPIVPSSPAPPLP | ≤ 0

target: ScLsb3; test: as above
Summary of the method: as §1

Row | Binder | SPOT peptide array binding signal intensity
48 | PPIPIVPSSPAPPLP | ≤ 0

target: ScLsb4; test: as above
Summary of the method: as §1

Row | Binder | SPOT peptide array binding signal intensity
49 | PPIPIVPSSPAPPLP | ≤ 0

target: ScMyo3; test: as above
Summary of the method: as §1

Row | Binder | SPOT peptide array binding signal intensity
50 | PPIPIVPSSPAPPLP | 2260

target: ScMyo5; test: as above
Summary of the method: as §1

Row | Binder | SPOT peptide array binding signal intensity
51 | PPIPIVPSSPAPPLP | 1940

target: ScNbp2; test: as above
Summary of the method: as §1

Row | Binder | SPOT peptide array binding signal intensity
52 | PPIPIVPSSPAPPLP | ≤ 0

target: ScPex13; test: as above
Summary of the method: as §1

Row | Binder | SPOT peptide array binding signal intensity
53 | PPIPIVPSSPAPPLP | ≤ 0

target: ScRvs167; test: as above
Summary of the method: as §1

Row | Binder | SPOT peptide array binding signal intensity
54 | PPIPIVPSSPAPPLP | ≤ 0

target: ScSho1; test: as above
Summary of the method: as §1

Row | Binder | SPOT peptide array binding signal intensity
55 | PPIPIVPSSPAPPLP | ≤ 0

target: ScSla1-D1-D2; test: as above
Summary of the method: as §1

Row | Binder | SPOT peptide array binding signal intensity
56 | PPIPIVPSSPAPPLP | ≤ 0

target: ScSla1-D3; test: as above
Summary of the method: as §1

Row | Binder | SPOT peptide array binding signal intensity
57 | PPIPIVPSSPAPPLP | 0.25

target: SpAbp1-D1; test: as above
Summary of the method: as §1

Row | Binder | SPOT peptide array binding signal intensity
58 | PPIPIVPSSPAPPLP | ≤ 0

target: SpBbc1; test: as above
Summary of the method: as §1

Row | Binder | SPOT peptide array binding signal intensity
59 | PPIPIVPSSPAPPLP | 3.5

target: SpBzz1-D1; test: as above
Summary of the method: as §1

Row | Binder | SPOT peptide array binding signal intensity
60 | PPIPIVPSSPAPPLP | ≤ 0
